Data on 29 molecules can be found in PubChem BioAssay (Tox21).

A short description of test [1]: qHTS assay for small molecule agonists of the p53 signaling pathway (AID 651631; calls by dose curve; further: nearly all actives have a fitted effect of over 15% in size). In short, it runs like this: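 Beta-lactamase reporter activity under p53 response elements was quantified in HCT-116 cells by FRET fluorescence, following 16 h incubation with test compounds at 37 °C and 2 h substrate development at room temperature.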
In general terms: Quantitative high-throughput screening tests each substance at several concentrations.

Test [2] is described as follows: qHTS assay for small molecules that induce genotoxicity in human embryonic kidney cells expressing luciferase-tagged ATAD5 (AID 651632). Further: nearly all actives have a fitted effect of over 15% in size. The essentials: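 DMSO vehicle served as the control. HEK293T reporter cells, 16 hr at 37C, then 30 min Amplite at room temperature; ATAD5 induction is measured as luciferase activity.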
Test [3] can be described thus: qHTS assay for small molecule agonists of the p53 signaling pathway - cell viability (AID 651633; calls by dose curve;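 further: p53RE-bla HCT reporter cells with a stable beta-lactamase p53 reporter; series mostly up to about 83 µM; nearly all actives have a fitted effect of over 30% in size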). The essentials:
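p53RE-bla cells, seeded at 4,000 per well and rested 5 h at 37 C/5% CO2, received compounds in DMSO for 16 h at 37 C. CellTiter-Glo was then added, and luminescence was read after 30 min at room temperature to gauge cytotoxicity.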

Test [4] is described as follows: qHTS assay for small molecules that induce genotoxicity in human embryonic kidney cells expressing luciferase-tagged ATAD5 - cell viability (AID 651634; calls by dose curve; further: nearly all actives have a fitted effect of over 25% in size). The essentials: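 Here HEK293T cells with the ATAD5 luciferase reporter are incubated with test compounds for 15.5 hr, and cytotoxicity is then gauged by measuring protease activity in live cells using fluorescence.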

The nature of test [5]: qHTS assay to test for compound auto fluorescence at 590 nm (red) in HepG2 cells (AID 720674). In short, it runs like this:
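Intrinsic compound fluorescence in the red window (Ex/Em 540/590 nm) is measured in attached HepG2 cells exposed for 1 hr, DMSO vehicle as baseline, benchmarked to Rose Bengal sodium.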

The nature of test [6]: qHTS assay to test for compound auto fluorescence at 535 nm (green) in HepG2 cells (AID 720675).
A short description of test [7]: qHTS assay to test for compound auto fluorescence at 460 nm (blue) in HEK293 cells (AID 720678). The essentials: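 Measured: blue fluorescence (Ex 405/Em 460 nm) of compound-treated HEK293 cells, incubated overnight at 37C with 5% CO2 and scaled to triamterene equivalents.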
Test [8] is described as follows: qHTS assay for small molecule disruptors of the mitochondrial membrane potential - cell viability (AID 720634; calls by dose curve;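 further: human HepG2 liver cancer cells; series mostly up to about 83 µM; nearly all actives have a fitted effect of over 20% in size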). The essentials:
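Viability of HepG2 cells is scored from ATP content by luminescence; cells are exposed to compound for 1 hr at 37 C and 5% CO2, then dosed with m-MPI dye before the CellTiter-Glo reagent.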

Test [9] is described as follows: qHTS assay to test for compound auto fluorescence at 590 nm (red) in HEK293 cells (AID 720679). In short, it runs like this:
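Using HEK293 cells at 2,000 per well, the screen added 23 nL of each compound after cell attachment and incubated overnight (37C, 5% CO2). The plate reader then captured red-label fluorescence, Ex/Em 540/590nm.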

A short description of test [10]: qHTS assay for small molecule disruptors of the mitochondrial membrane potential (AID 720635). Further: potency means the concentration at half of the fitted maximal effect. The essentials:
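HepG2 cells (2,000/well) attached overnight at 37C, then took compound for 1 hr at 37C, 5% CO2. Mito-MPS dye was added for 30 min; fluorescence was read at 490/535 nm (monomers) and 540/590 nm (aggregates).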

Each structure is given as a SMILES string. Inconclusive results are not listed. Active and inactive are the calls of the source. Unless noted, the call rests on the fitted dose curve; in most records, active means well fitted curve in the direction sought with a large enough effect in the repeat runs; inconclusive means weak or mixed curves; inactive means no such curve, though single readings can be large; an effect the other way counts as inactive or inconclusive.

For the molecule `COc1cccc(C(=O)NN(C(=O)c2cc(C)cc(C)c2)C(C)(C)C)c1C`, the Potency entry in test [1], in test [2], in test [3] and in [4] was “inactive” in each case. Besides, the call in test [5], in [6] and in [7] was inactive.

On to `O=CNC(N1CCN(C(NC=O)C(Cl)(Cl)Cl)CC1)C(Cl)(Cl)Cl` (stereo not drawn), for which the Potency result in [1], in [2], in [3], in test [4] and in [8] was “inactive” each time. For the same molecule, the call in test [5], in test [6] and in test [9] was inactive.

In the case of `NC(=O)c1cc([N+](=O)[O-])cc([N+](=O)[O-])c1`, the Potency result in [1], in [2], in test [3], in test [4] and in [8] was “inactive” throughout. The call in test [5], in test [6], in [7] and in test [9] was inactive.

In the case of `CC(C)[N+](=O)[O-]`, the Potency entry in test [1], in test [2], in [3] and in test [4] was “inactive” each time. Moreover, the result in [5], in [6], in [7] and in test [9] was inactive.

Turning to `CCOC(=O)CP(=O)(OCC)OCC`, the Potency result in [1], in [2], in [3], in test [4] and in test [8] was “inactive” in each case. Besides, the molecule was called inactive in test [5], in test [6] and in test [9].

For `CCNc1nc(NC(C)C)nc(OC)n1`, the Potency entry in [1], in test [2], in [3], in test [4] and in [8] was “inactive” throughout. Moreover, the call in test [5], in test [6], in [7] and in test [9] was inactive.

For `O=c1oc2ccccc2c(O)c1C1CCCc2ccccc21` (stereo not drawn), the Potency entry in test [1], in test [2], in test [3] and in [4] was “inactive” throughout. Besides, the Potency in test [10] is 13.7 µM (active). Besides, the result in test [5], in test [6], in test [7] and in [9] was inactive.

Take `CC(C=O)Cc1ccc2c(c1)OCO2` (stereo not drawn): the Potency entry in [1], in [2], in test [3], in [4] and in [8] was “inactive” in each case. The result in test [5], in test [6] and in [9] was inactive.

Turning to `CCC(=O)c1ccccc1`, the Potency result in test [1], in test [2], in test [3], in test [4] and in test [8] was “inactive” each time. Also, the result in [5], in test [6], in test [7] and in test [9] was inactive.

For the molecule `CCC/C(=N\OCC)C1=C(O)CC(CC(C)SCC)CC1=O` (stereo not drawn), the Potency result in [1], in test [2], in [3], in [4] and in test [8] was “inactive” each time. Further, the outcome in [5], in test [6] and in test [9] was inactive.

`BrCCCCCCBr`: the Potency result in test [1], in test [2], in test [3], in test [4] and in test [8] was “inactive” in each case. Also, the molecule was classed as inactive in test [5], in [6] and in [9].

As to `N#CCCC#N`, the Potency result in test [1], in test [2], in test [3] and in test [4] was “inactive” each time. Besides, the outcome in test [5], in test [6], in [7] and in test [9] was inactive.

Turning to `N#Cc1ccncc1`, the Potency result in test [1], in test [2], in [3], in test [4] and in [8] was “inactive” throughout. Also, the molecule was classed as inactive in test [5], in test [6], in test [7] and in test [9].

On to `CNNC`, for which the Potency result in [1], in test [2], in [3], in [4] and in test [8] was “inactive” in each case. The result in test [5], in test [6], in test [7] and in [9] was inactive.

In the case of `CC(COc1ccc(Oc2ccccc2)cc1)Oc1ccccn1` (stereo not drawn), the Potency result in test [1], in [2], in [3] and in test [4] was “inactive” each time. Moreover, the call in test [5], in [6], in [7] and in [9] was inactive.

In the case of `CCC(Cl)[N+](=O)[O-]` (stereo not drawn), the Potency result in test [1], in [2], in test [3], in test [4] and in test [8] was “inactive” in each case. The molecule was classed as inactive in test [5], in [6], in [7] and in [9].

Turning to `COc1cc(OC)nc(Oc2cccc(Oc3nc(OC)cc(OC)n3)c2C(=O)O)n1`, the Potency entry in [1], in test [2], in test [3], in test [4] and in [8] was “inactive” throughout. Besides, the call in [5], in test [6] and in test [9] was inactive.

In the case of `CCCCOC(=O)[C@@H](C)Oc1ccc(Oc2ccc(C#N)cc2F)cc1`, the Potency result in test [1], in [2], in test [3] and in test [4] was “inactive” in each case. Also, the call in test [5], in test [6] and in [9] was inactive.

With `ClC(Cl)C(Cl)Cl`, the Potency result in test [1], in [2], in [3], in test [4] and in test [8] was “inactive” each time. In addition, the call in [5], in test [6], in test [7] and in test [9] was inactive.

For `O=[N+]([O-])c1ccc(CBr)cc1`, the Potency result in test [1], in test [3], in test [4] and in test [8] was “inactive” each time. Besides, the outcome in [5], in test [6], in test [7] and in [9] was inactive.

For the molecule `CCN(CC)C(=O)[C@@H]1C=C2c3cccc4[nH]cc(c34)C[C@H]2N(C)C1`, the Potency result in [1], in test [3], in [4] and in [8] was “inactive” in each case. Further, the molecule was called inactive in test [5], in [6], in test [7] and in [9].

As for `CCN(CC)c1nc(C)cc(OP(=S)(OC)OC)n1`, the Potency entry in [1], in test [3] and in test [4] was “inactive” throughout. Also, the result in test [5], in test [6] and in test [7] was inactive.

Turning to `O=[N+]([O-])c1cccc2cccnc12`, the Potency entry in test [1], in [3] and in test [8] was “inactive” each time. For the same molecule, the molecule was called inactive in [5], in test [6], in [7] and in [9].

Regarding `C=C(C)[C@@H]1CC=C(C=O)CC1`, the Potency result in test [1], in test [3], in [4] and in test [8] was “inactive” throughout. For the same molecule, the outcome in [5], in test [6], in test [7] and in test [9] was inactive.

For the molecule `CCCCOC(=O)c1ccccc1C(=O)O`, the Potency result in test [1], in test [2], in test [3] and in [8] was “inactive” in each case. Also, the molecule was classed as inactive in test [5], in test [6], in [7] and in test [9].

With `Cc1cc(C)nc(Nc2ccccc2)n1`, the Potency entry in [1], in test [3], in test [4] and in [8] was “inactive” throughout. The call in [5], in test [6], in test [7] and in test [9] was inactive.

Consider `COc1ccc(C(=O)N2CCCC2=O)cc1`, for which the Potency entry in [1], in test [3] and in test [4] was “inactive” each time. Moreover, the result in test [5] and in [6] was inactive.

On to `CCOP(=S)(Oc1cnc(C(C)(C)C)nc1)OC(C)C` (stereo not drawn), for which the Potency entry in test [1], in test [3], in test [4] and in test [8] was “inactive” each time. The call in test [5], in test [6], in test [7] and in [9] was inactive.

For `CCCSC(=O)N(CCC)CCC`, the Potency entry in [1], in test [3], in test [4], in [8] and in [10] was “inactive” throughout. Further, the molecule was called inactive in test [5], in test [6], in [7] and in test [9].
